Bioassay records (PubChem)
Myeloid diff MLP: compounds promoting myeloid differentiation | 1% of 360,000 active | calls only at 10 µM | ER-HoxA9 myeloid progenitors, lysozyme-GFP differentiation, flow cytometry;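 active means normalized GFP-positive differentiation at or above the plate's own cutoff, the solvent-only control mean plus 3 SD; inconclusive means no clear call, values can overlap the other calls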;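 further: cells exposed to compound for four days before flow analysis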
Granule exo inh: blocks lytic granule exocytosis. TALL-104 LAMP-1 surface exposure, flow cytometry; cells stimulated with thapsigargin and PMA. inhibition, % at 10 µM. 0.66% of 360,000 active;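 active means inhibition above about 55%, limit read from the data; inconclusive means no clear call, values can overlap the other calls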
NPR2 activator: GC-B (human) receptor activation. P20594. HEK293-GC-B cells, CNP EC30, cGMP TR-FRET; 0% at EC30 CNP, 100% saturating CNP. activation, % at 10 µM. 0.11% of 370,000 active. AID 1920062;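 active means activation at 10 µM reaching about 35% in either raw or pattern-adjusted values, limit read from the data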
NPR1 activator: GC-A (human) enzyme activation | HEK293 GC-A cells, cGMP TR-FRET, EC30 ANP; 0% at EC30 ANP, 100% saturating ANP | activation, % at 10 µM | P16066 | 0.14% of 370,000 active; in the data active means activation above about 40%
Hits are given with their value; 0 = inactive; ? = inconclusive; - = no result given; + = active, no number. An excerpt weighted towards active compounds, which were near 1.8% of everything screened.

SMILES	Myeloid diff MLP	Granule exo inh	NPR2 activator	NPR1 activator
Cc1nc(-c2ccc(Cl)cc2)sc1C(=O)NNC(=O)C(C)C	0	0	0	43
N#C/C(=C(/O)COC(=O)c1ccc(C#N)cc1)c1nc2ccccc2s1	+	0	0	0
COc1ccc(OCc2cccc(C(=O)NN)c2)cc1	+	0	0	0
O=C(Nc1cccc(NC(=O)c2cccs2)c1)c1ccc([N+](=O)[O-])o1	?	0	0	0
CC(=O)Nc1sc2c(c1C#N)CC(C)(C)NC2(C)C	+	0	0	0
C[C@H]1CCCN1c1cccc2c1S(=O)(=O)N(C1CC1)CCCO2	-	-	0	0
CCCCNC(=O)C[C@H]1C[C@@]2(C(=O)OC)C(=C[C@H](C3CCCC3)O[C@@H]2C)N(Cc2ccco2)C1=O	-	-	0	0
CCOC(=O)c1ccc(-c2ccc(N3C(c4ccsc4)=Cc4ccc(F)cc4C3c3c[nH]c4ccc(C#N)cc34)cc2)cc1F (centres undefined)	0	0	0	0
Cc1cc(/C=C2/C(=O)N(C)C(=S)N2C)c(C)n1C1CC1	+	0	0	0
CCNC(=O)C1(C)CCCN1C(=O)c1ccc2c(c1)OCO2 (centres undefined)	0	0	0	0
CCOc1ccc(CCNC(=O)CN(C)S(=O)(=O)c2cccc3nsnc23)cc1OCC	0	0	0	0
COc1ccc(CCN(C)CCc2ccc(OC)c(OC)c2)cc1OC	+	0	0	0
O=[N+]([O-])c1ccc(OCCCN2CCC(C(O)(c3ccccc3)c3ccccc3)CC2)c(Cl)c1	-	-	0	0
COc1ccc(C(=O)NN=C2CCCC2)cc1	+	0	0	0
CC(=O)Nc1nc2ncccn2c1-c1ccc(F)c(F)c1	-	-	0	0
Cc1ccc(N2CCN(C(C(=O)Nc3c(C)cccc3C)c3cccc(F)c3)CC2)cc1 (centres undefined)	0	0	0	0
Cc1cc(C)cc(NS(=O)(=O)CCCS(=O)(=O)Nc2cc(C)cc(C)c2)c1	0	0	0	0
O=S(=O)(c1ccc2oc(=S)[nH]c2c1)N1CCCCC1	+	0	0	0
OC(c1ccccc1)(c1ccccc1)C1CCN(CCCOc2ccc(Br)cc2)CC1	-	-	0	0
CC(C)(O)C#Cc1ccc(N2C(c3ccsc3)=Cc3ccc(F)cc3C2c2c[nH]c3ccc(C#N)cc23)cc1 (centres undefined)	+	0	0	0
C=CCC[C@@H](Cc1ccc(F)cc1)C(=O)OC[C@@H](Cc1c[nH]c2ccccc12)NC(=O)[C@@H](CC=C)CC(=O)N(CCO)Cc1ccccc1	0	0	0	0
COc1ccc(Cl)cc1Nc1nc(C)nc2c1nnn2Cc1ccccc1	0	0	0	0
CCOC(=O)c1cc(-c2csc(COc3ccccc3)n2)on1	0	0	0	67
COCOc1ccc(-c2ncc(OCCN3CCCC3=O)nc2NC(=O)c2cc3ccccc3s2)cc1	0	0	0	0
CN(C)C(=O)c1cccc(-c2cnc3c(NC=O)cc(-c4ccccc4Cl)cn23)c1	0	0	0	0
SMILES	Myeloid diff MLP	Granule exo inh	NPR2 activator	NPR1 activator
COc1ccc(CNC(=O)c2sc(=O)n(Cc3cc(C(C)=O)ccc3OC)c2C)cc1	0	0	0	0
Cc1ccc(NC(=O)c2ccc([N+](=O)[O-])o2)c(C)c1	+	0	0	0
CCN(CC)c1cc(C)c2cc(NC(=O)c3ccccc3OC)ccc2n1	+	0	0	0
COc1cc(-c2ccc(N3C(c4ccsc4)=Cc4ccccc4C3CC(C)=O)cc2)cc(OC)c1OC (centres undefined)	0	0	0	0
CCN(CC)C(=O)C1=C(C)N(Cc2ccc(F)cc2)C(=O)C(CC(=O)NCc2ccco2)C1 (centres undefined)	0	0	0	0
O=C(N/N=C/c1ccc(-c2ccc([N+](=O)[O-])cc2)o1)[C@H]1C[C@@H]1c1ccccc1	0	62.5	0	0
O=C(Nc1ccc(S(=O)(=O)N2CCOCC2)cc1)c1ccc([N+](=O)[O-])o1	?	0	0	0
Clc1cccc(CNc2nc(-c3ccccn3)nnc2-c2ccccc2)c1	-	-	0	0
CC(C)(C)NC(=S)N/N=C\c1ccc(-c2ccc([N+](=O)[O-])cc2)o1	+	0	0	0
Cc1ccc2nc(/C(C#N)=C\c3ccc([N+](=O)[O-])o3)[nH]c2c1	?	62	0	0
CCOC(=O)c1cc(-c2csc(COc3ccc(Cl)cc3)n2)on1	0	0	0	58
Fc1ccc(OCc2nc(-c3ccncc3)n[nH]2)cc1	0	0	0	0
Cc1cccc(NC(=O)CN2CCN(C(=O)CNC(=O)c3ccc(-c4ccccc4)cc3)CC2)c1C	0	0	0	0
O=C(N/N=C/c1ccc(-c2ccc([N+](=O)[O-])cc2)o1)C(O)c1ccccc1 (centres undefined)	0	0	40.5	41.8
CCC(=O)Nc1nonc1-c1nc2ccccc2n1Cc1ccccc1	0	0	0	0
CC(C)[C@@H]1NC(=O)[C@@H]2CSCCS(=O)(=O)N2C1=O	-	-	0	0
COCCNC(=O)C1Nc2ccc(C(F)(F)F)cc2C2C=CCC12 (centres undefined)	0	0	0	0
COC(=O)[C@H]1C[C@H](OC(=O)Nc2cccs2)[C@@]2(O)CN(S(=O)(=O)c3ccc(C)cc3)CC2[C@H]1C(=O)OC (some centres undefined)	0	0	0	0
CCNc1nc(NC(C)(C)C)nc(N(C#N)CC)n1	0	0	47.6	43.8
CCOc1cc(/C=C2\CCC/C(=C\c3cc(Cl)c(O)c(OCC)c3)C2=O)cc(Cl)c1O	+	82	0	0
Cc1c(N=C2C=C(Br)C(=O)C(Br)=C2)c(=O)n(-c2ccccc2)n1C	0	0	0	0
COCCNc1nc2c(-c3cccc(C(F)(F)F)c3)nnn2c2ccccc12	0	0	42	0
CC(C)=CCC[C@H](C)C[C@@H]1Cc2[nH][nH]c(=O)c2[C@H](c2ccc(F)cc2)O1	0	0	0	0
Cc1cc(C(=O)Cn2nnc3ccccc3c2=O)c(C)n1-c1ccccc1F	+	0	0	0
COc1cccc(S(=O)(=O)N(C)C[C@@H]2OCc3cnnn3CCCC(=O)N([C@H](C)CO)C[C@@H]2C)c1	0	0	0	0
SMILES	Myeloid diff MLP	Granule exo inh	NPR2 activator	NPR1 activator
Cc1ccc(N2C(=O)c3cccc([N+](=O)[O-])c3C2=O)cc1C	0	0	0	72
COc1ccccc1NC(=O)c1c(N=Cc2cccc([N+](=O)[O-])c2)cnn1C	0	62	0	0
CC(NC(=O)COC(=O)COc1ccc(C(=O)c2ccccc2)cc1)c1ccccc1 (centres undefined)	0	0	0	65
CCN(CC)c1ccc2c(Cl)c(Br)c(=O)oc2c1	+	0	-	-
Cc1cc(=O)oc2cc(OCc3ccccc3)ccc12	+	0	0	0
O=C1c2ccccc2C(=O)c2cc(N3CCCCC3)ccc21	+	0	0	0
COc1ccc(-c2nc3cnccn3c2Nc2ccc(C)cc2)cc1	0	0	48	62
CC(C)(C)NC(=O)COc1ccc(CNCc2cccnc2)cc1	0	0	0	0
O=C(c1ccc2nc[nH]c2c1)N1CCN(c2cccc(C(F)(F)F)c2)CC1	0	0	0	0
CCn1c(-c2ccccc2Cl)nn(CC(=O)NCCc2ccccc2)c1=S	0	0	0	0
COc1ccccc1C(=O)OCC(=O)NC1CCCC1	+	0	0	0
O=C/C(=C\Nc1ccccn1)c1nc2cc(Cl)ccc2o1	+	0	0	0
COc1cc(C(=O)N2CCC2(C)C(=O)NC(C)C)cc(OC)c1OC (centres undefined)	0	0	0	0
